Reference: PubChem BioAssay AID1347423 (Functional Genomics Laboratory (NCATS/FGL), 2020)
About 210 (0.4%) of roughly 52,000 sequences were called active. The sample as a whole holds a higher share of actives than the screen did. A number with no mark means an inactive call.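 How the source made its calls: active means gene whose silencing raises cell survival under the drug, median off-target-corrected z-score across its silencing RNAs 2 or more; inactive means the rest.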

assay: Resistance to Poly (ADP-Ribose) Polymerase inhibitor: Gene Identification via Genome-wide siRNA Screen; conditions: mouse BRCA2 R2336H ES cells, olaparib, CellTiter-Glo viability; stronger effect = higher value
Excerpt: The role of Poly (ADP-Ribose) Polymerase (PARP) proteins in DNA repair has been elegantly utilized for the synthetic lethality-based treatment of BRCA-deficient tumors by PARP inhibitors. PARP inhibitors are now being used for treatment of BRCA-deficient breast and ovarian cancers. […] While several mechanisms of drug resistance have been identified, majority of these tumors develop drug resistance due to unknown causes. To identified novel regulators of chemo-resistance in BRCA2-mutated cells, we performed a genome wide siRNA library screen. We have found ES cells expressing a hypomorphic allele of BRCA2 to be hypersensitive to PAPP inhibitors (such as olaparib). We used ES cells expressing a mutant allele of BRCA2 that has a single amino acid substitution at position 2336 (arginine to histidine, R2336H). The screen was conducted using an Ambion (Thermo) Silencer Mouse Genome siRNA collection. The library targets 17,575 mouse genes with 3 siRNAs per gene. TET2 (E130014J05Rik) was identified as a top candidate.
Transfections were performed in 384 well plates (Corning 3707). Plates were coated with 0.1% gelatin in H2O overnight at ambient temperature. Gelatin solution was aspirated (BioTek EL406) and siRNAs were printed using a Bravo VPrep liquid handler integrated within a BioCel automation platform (Agilent). Cell viability was measured using CellTiter Glo (Promega). For transfections, […] of serum free media containing Lipofectamine RNAiMax […] was added to wells containing siRNA (0.8pmol). Lipid and siRNA were allowed to complex for 45 min at ambient temperature before addition of 1000 cells in DMEM, 30% FBS to yield final transfection mixtures containing 20 nM siRNA in DMEM, 15% FBS. PARPi (olaparib, AZD2281) was added 48 h post-transfection (500 nM) and viability (CellTiter Glo, Promega) was assayed 72 h later on a PerkinElmer Envision 2104 Multilabel plate reader. Ambion Silencer Select Negative Control #2 was incorporated on all screening plates (16 wells) and the median negative control value on each plate was used for normalization. An siRNA targeting Trp53 was used as a positive control. This control yielded a median protective effect of ~1.9 fold versus negative control throughout the screen. The median absolute deviation (MAD) based z-score was calculated for each siRNA. Genes were then ranked by taking the median value for all siRNAs tested against a given gene. Scores were also adjusted for seed-based off-target effects to help deprioritize likely false positives.

Row | Sequence | z-score
1 | GGAGAUGCCCAAUGUUUUCTT against Ehd1 | -0.27
2 | GGUCAUGGUCUGAGAUUCUTT against Txnl4 | 0.353
3 | GCAAGAUUCAGAGUGCAGCTT against 4932441K18 | -0.922
4 | GGAAAUGUGACCACAAAGATT against Tas2r120 | -0.347
5 | CCUGGCUAAUGACUAGCUCTT against D730046L02Rik | -0.501
6 | GCUGAGAGAAAGGUUCACATT against Tube1 | -1.3
7 | CUGUAAGGCGGAUAAGACCTT against 2610017I09Rik | -0.52
8 | GCCCAAUAUACUCUAAGGGTT against Cdh20 | 0.338
9 | CGAUGUACUGUCUCUUUUGTT against Ywhaz | 1.53
10 | GGUAGCUAUCAAGGUCAUCTT against Hunk | -0.704
11 | GCAAGUAUACACCUCUCAATT against Slc6a12 | 2.24 (active)
12 | GGACCACCUAAGUUUAAGCTT against Pde6g | 2.55 (active)
13 | GGUUAGGUUGAUGAAUAAGTT against Eif4ebp2 | -0.495
14 | GGUUUUUGAGCCAUAUCCATT against 4632404H22Rik | 0.625
15 | GGUGUCUGAAUUUGUGGCUTT against Abtb1 | 1.65
16 | CGGACAUUGUUCUGUUUUCTT against Por | 1.14
17 | CCUAGAUUGAAAAUUGUCATT against 1700049G17Rik | -0.329
18 | GGAAGAACUUUAAAAAUGCTT against Mic2l1 | 0.477
19 | CCCAGAGGUUCCCGUCAAUTT against Hmgb3 | 1.9 (active)
20 | GGAUCGCUCAUGGAUAUUUTT against Fus | -0.22 (active)
21 | GGAAAUACGGCUUCAUCUATT against Cyp26a1 | 0.936
22 | GGACCCUGAAGGAGCUGAATT against Per2 | -1.32
23 | GGCUGUACAGUCAUGCAAGTT against Adamts5 | 2.62 (active)
24 | GGCUAAUGUAUCGUCUGAGTT against Asb16 | 0.422 (active)
25 | GGAGGAAAAAAAGUGAAGATT against Zfp339 | 0.689
26 | GCCCAUAACAAAACAUCUATT against Mcpt5 | 1.1
27 | CGUCUCUGCUGAGAACAUGTT against Kcnk15 | 2.15 (active)

Row | Sequence | z-score
28 | CCAUCAAGAGGUAUAAUCUTT against A930017E24Rik | -2.24
29 | GCCUACAGAGUCUUAGUUATT against 2400003B06Rik | 0.0277
30 | GGAGCAAUGUUGUCACAACTT against Fbln1 | -0.548
31 | CGACAUGUAAAACUAUUGUTT against BC034097 | 0.0442 (active)
32 | GGAGAUGGAGAAGUAGAUUTT against Abcf2 | 0.0903
33 | CCAACUCGUUAUCACUAUATT against 1700001D09Rik | -0.0393
34 | GGUGCCUAAUGGAUAAGAATT against Thrap2 | 0.923
35 | GGAGUGAAAUUUACUGGGUTT against Hdgfrp3 | 1.78
36 | GGACAGUGUUUACAAACUUTT against Fbxw7 | 0.328
37 | GGAUAAACUUCCAUCUUUCTT against Car14 | 1.27
38 | GGGAGUUUAUUCAAAAGUGTT against Nrbp | 0.522
39 | GGCCUAUCUUCCCAGGAAATT against Mapk1 | 1.76 (active)
40 | GCUUACCUUGACCAACCUCTT against Chrng | 1.84 (active)
41 | CCUUAGUUAGAAAUGUUGATT against Xkh | 0.357
42 | GGAUAUCAAAGACAAAGCATT against 3100002B05Rik | 0.612
43 | CGUAAAACUCUUAGGCAUGTT against Npm1 | 2.54 (active)
44 | GGAUUUCCUGGAAAAUUCCTT against Siat8a | 0.62
45 | CGUACAAGACCAACAGAAGTT against D8Ertd82e | 2.36
46 | GGAAGCUGGUUCCUGUUUUTT against Bid3 | 2.66 (active)
47 | CGCAGACAGUUUGAGGCUGTT against 1700034P14Rik | -0.696
48 | GGAAGAAAUAGAUGAGAAUTT against Tnmd | 0.737
49 | GCAAAGCUGAUGGACUCAATT against 2410018M08Rik | -0.965
50 | GGAACAGGACUUUUGAUAATT against 2700050F09Rik | 1.03 (active)
51 | GGAAAGUGGUUUUGUCCACTT against Ing5 | 1.74
52 | CACUCAGCUCAAUGACCUGTT against Ifna14 | -0.514
53 | GCCUGGAUUCAGAAGCUACTT against Ugt1a1 | 0.72
54 | GGUUGCAUCACAGCGUAUATT against Plekhe1 | 0.0124

Row | Sequence | z-score
55 | CCCUAAGUUCUCGUUUCUGTT against Cherp | 1.57
56 | GGACAUUCGUGGUUCCAUCTT against 4833412N02Rik | 0.546
57 | GCGCAUAUUUUAUCAACUCTT against Plcb3 | 1.31 (active)
58 | CCUACUACCUCUGUCAACATT against Nme4 | 1.46
59 | GGGAAUCGGCCUGAAGAAATT against Arl6ip5 | -0.707
60 | GCCAGAAACUAAUGAGAUCTT against 1110001E17Rik | 1.17 (active)
61 | CCAUGAUCAAGAUUGUGCUTT against Slc29a1 | -0.707
62 | GGGAUCGAUCAAUCAUAACTT against Tcfap2c | 1.8
63 | GGAAGGAAGAGAAAAACAATT against D11Ertd730e | -1.34
64 | GGACUUAUCGGUUAUCUUUTT against Nap1l2 | 0.654
65 | GGAAAAAUGGGAGUUUGAATT against 4932423M01Rik | -0.322
66 | GGAUGAUUUCCAGAGAGUATT against Rdh5 | -1.33
67 | GGAGAACACUUUAAUGCUGTT against 9230106D23Rik | 0.667
68 | GGAAGAUUUUUCAAAGGAUTT against Itgb6 | 2.51 (active)
69 | GGUCAUUGGUCGCUGGUCATT against Gzmm | 1.22
70 | CCGUGGGACCAGAGUUAAATT against Gm253 | 1.99
71 | GGAUCUCUGUUUCUCAAAATT against Slc19a3 | 0.771
72 | GGCCUUCUCUGACUUUCUGTT against D430030K24Rik | 3.28 (active)
73 | GGGACUUUUUUUGAAUCCUTT against Ndrg3 | 0.835
74 | GAGUCCCUUGGCAGCUCAUTT against Klra8 | -0.753
75 | CCAAAUACGACUUACGAAATT against Ncam2 | 0.897
76 | GGCUGAGAUCUGAAAUUGATT against Krt2-5 | 0.59
77 | GGAGAAACUGAUGACAGUGTT against Plcb3 | 1.47 (active)
78 | UAGCCAUCGCUCUUUCUUATT against Olfr594 | -0.973
79 | GGAAAAGAUACGGAAGAUUTT against Acpp | 0.216 (active)
80 | GGCAACUUUGUUAUAUACATT against Sh2bp1 | -0.76
81 | GGGACACACGGUAUACAUCTT against Pfkl | 0.358

Row | Sequence | z-score
82 | GCCUUUGUAGGUUCAAGUGTT against 2310001H12Rik | 1.78
83 | GGCACCUAACGACUUCAACTT against Pygm | 0.366
84 | GGUGAUCUUCAAAUUGGAGTT against Zfp90 | -0.401
85 | GGUGGUUACAACCGAAGCATT against Fus | 2.95 (active)
86 | GGAAGCAGAAUUGUAAAGATT against Bid3 | 2.41 (active)
87 | GGCUUUGAUUGAACAUGAGTT against Lypla2 | 0.783
88 | GCACAAGAGGUAUCCUUGCTT against A630038D02 | -0.381
89 | GGGAUUUUCUGUGUAUCUUTT against D5Ertd33e | -0.0623
90 | GCCAAUGUAACCUUCAAAATT against Lypla1 | 0.603
91 | GCUCAAACAGAUACACGGATT against Ap2a2 | 0.288
92 | GGGAUCAUUAAACUUUUCCTT against Taf11 | 0.894
93 | CUCUCGAACAAUCAACCACTT against Olfr315 | -0.314
94 | GGAUCCCACACUUUUCUGATT against Rxra | 1.02
95 | GCAUUGGCUGUACUACUAUTT against Psg18 | -0.196
96 | GCUCUUCUCGCAUUCCUAUTT against Gpc2 | -0.68
97 | GGACAAGUUUCAGUGACCCTT against Zdhhc9 | -0.268
98 | GGUAUCUUCAAGUACAUGATT against BC011426 | 0.138
99 | GGAUAACCUUAACUUCUGATT against 2810449C13Rik | 2.16
100 | GCGACUACUUAGACACUUUTT against 4732481H14Rik | -1.94
101 | GACAAAUAGUGCAGGAGGATT against 2310069N01Rik | 0.444
102 | CCUGCAGCUGUAAAACCUGTT against Mt4 | -0.909
103 | GUCUCUCUUUUAACAUGCUTT against Ceacam13 | 2.49
104 | GCGGGCAAUGCCUUAAAAGTT against D16Ertd607e | 0.194
105 | GGAAAAUGUUUUACCAAUGTT against 4930470D19Rik | 0.0823
